Assay results published in PubChem BioAssay.
A number with no mark means an inactive call. No rule for the calls is given here.

Target: Pantothenate synthetase (Mycobacterium tuberculosis (strain ATCC 25618 / H37Rv)) (UniProt P9WIL5)
Test: Coupled enzyme confirmation of inhibitors against recombinant Mtb PanC (AID 375);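 also: 0% = full reaction with vehicle and 100% = no enzyme background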
Conditions: coupled enzyme assay; at 10 µM, stronger effect = higher value

Sequence of Pantothenate synthetase (Mycobacterium tuberculosis (strain ATCC 25618 / H37Rv)) (P9WIL5 whole entry, looked up): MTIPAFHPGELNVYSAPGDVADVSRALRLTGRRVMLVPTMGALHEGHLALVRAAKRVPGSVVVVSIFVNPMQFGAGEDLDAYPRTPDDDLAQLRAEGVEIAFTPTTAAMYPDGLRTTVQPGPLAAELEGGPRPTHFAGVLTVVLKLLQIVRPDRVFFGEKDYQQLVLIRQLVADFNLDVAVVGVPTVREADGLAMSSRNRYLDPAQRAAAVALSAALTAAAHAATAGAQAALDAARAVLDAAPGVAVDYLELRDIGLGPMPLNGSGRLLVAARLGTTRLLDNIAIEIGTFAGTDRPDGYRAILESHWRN

Structure (SMILES)	inhibition [%]
COc1ccc(COC(=O)c2n[nH]c3ccccc23)cc1F	0
CCN1CCN(CCCNC(=O)c2cc3sccc3n2CC)CC1	0
COc1cccc(OCC(=O)Nc2ccccc2C(N)=O)c1	4
O=C1CCCc2nc(N3CCCCC3)sc21	5
O=c1c2ccccc2nc(SCc2cn3ccsc3n2)n1-c1ccc(F)cc1	0
COC(=O)CSC1=C(C#N)C(c2ccccc2)CC(=O)N1 (stereo not given)	0
COc1ccc(-c2noc(-c3ccccc3C(=O)Nc3cccnc3)n2)cc1	0
CC(C)NC(=O)Nc1cccs1	9
CCCCN1C[C@H](O)[C@@H](O)[C@H](O)[C@H]1CO	0
CC(C)(C)N(Cc1cc2ccccc2[nH]c1=O)C(=O)C1CCCCC1	3
Cc1ccc2nsnc2c1S(=O)(=O)N1CCN(Cc2ccc3c(c2)OCO3)CC1	5
CCc1c(C)nc2ncnn2c1NCCc1ccc(OC)c(OC)c1	0
CCOC(=O)c1nnc2ccnn2c1N	0
CCCCCC#CCC#CCC#CCC#CCCCC(=O)O	0
CCOC(=O)C1CCCN(Cc2nc(N)nc(Nc3ccccc3)n2)C1 (stereo not given)	10
Cc1onc(-c2ccccc2Cl)c1C(=O)Nc1cnn(Cc2ccccc2)c1	0
CCOC(=O)c1ccc(NC2OC(=O)c3ccccc32)cc1 (stereo not given)	4
C[C@H]1C[C@@H]2[C@H]([C@@H](O)C[C@@]3(C)[C@H]2CC[C@]3(O)C(=O)CO)[C@@]2(C)C=CC(=O)C=C12	0
Cc1ccc(NC(=O)c2ccccc2O)cc1	1
CCC(C)(C(=O)NC1CCCC1)N(Cc1cccs1)C(=O)Cc1cccs1 (stereo not given)	0

Structure (SMILES)	inhibition [%]
Cc1ccc(Cn2c(=O)c3ccccc3n3c(CCC(=O)O)nnc23)cc1	0
CC(C)C(CO)NC(=O)CC(=O)NC(CO)C(C)C (stereo not given)	2
O=C(CN1CCC(n2nnc3ccccc32)CC1)Nc1ccc2c(c1)CCC2	0
Nc1c(C2=NCCO2)nnn1Cc1ccccc1	0
CCOc1ccc(NC(=O)CSc2nnnn2CC(=O)O)cc1	0
COC(=O)c1ccc(CNC(=O)CSc2nc3sc(C)c(C)c3c(=O)n2C)o1	0
COc1ccc(C)cc1NC(=O)CCC(=O)Nc1ccc2nc(N3CCN(C)CC3)cc(C)c2c1	0
COC(=O)c1cccc(NC(=O)CSc2nnc(COc3ccc(C#N)cc3)n2-c2ccccc2)c1	2
CCCCC[C@H](O)/C=C/[C@H]1C=CC(=O)[C@@H]1C/C=C\CCCC(=O)O	0
O=C(NCC(c1cccnc1)N1CCN(c2ccc(F)cc2)CC1)c1ccc(F)cc1 (stereo not given)	4
CC1CCCCN1CCNS(=O)(=O)c1ccc2c(c1)oc(=O)n2C (stereo not given)	0
COc1ccc(Cl)c(N2CCN(CCCNC(=O)Nc3ccc(C)cc3)CC2)c1	0
Cc1nn(-c2nc3ccccc3[nH]2)c(N)c1-c1ccccc1	8
COCCn1c(C)cc(C(=O)COC(=O)c2n[nH]c3ccccc23)c1C	1
Cc1ccc(C(=O)Nc2ccc3c(c2)OCO3)o1	0
C=CCn1c(SCn2nnc3ccccc3c2=O)nnc1-c1ccc(Br)cc1	2
COc1ccccc1NC(=O)C1=C(C)NC(SCC(=O)c2ccc(C)cc2)=C(C#N)C1c1ccco1 (stereo not given)	0
Oc1cc(NCc2cccnc2)ccc1-c1nc2ccccc2o1	0
COc1ccc(Cn2c(-c3ccco3)nc3oc4ccccc4c(=O)c3c2=O)cc1	0
COc1cc(C2C(C#N)=C(N)Oc3cc(N)ccc32)cc(OC)c1OC (stereo not given)	2
